{
  "source": "PubChem BioAssay (EPA / NIEHS)",
  "note": "Calls of active or inactive are those of the source. The calls were made as follows: active = hit-call score of the fitted dose curve at least 0.9, where 1 is the maximum; inactive = score below 0.9.",
  "data": [
    {"read-out": "Monocyte Chemoattractant Protein-1 (MCP1), CCL2 (gene 6347)", "experiment": "BSK_LPS_MCP1: BioMAP Diversity Plus: LPS Assay for Monocyte Chemoattractant Protein-1 (MCP1) Biomarker Activity (AID 2283081);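 as to AC50: secreted MCP-1 protein quantified by ELISA in culture supernatant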", "conditions": "primary human HUVEC with PBMC; actives raise or lower the signal", "summary_of_the_method": "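LPS-stimulated HUVEC/PBMC co-culture; chemical, 24 h; MCP-1 by ELISA; bidirectional fit vs DMSO; cytotoxicity via SRB (0.1% stain, 10% TCA fix, 560 nm) in parallel wells.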", "values": [
      {"smiles": "CCCCOC(=O)CCCCC(=O)OCCCC", "outcome": "inactive"},
      {"smiles": "CCc1nc(N)nc(N)c1-c1ccc(Cl)cc1", "outcome": "inactive"},
      {"smiles": "CO[C@@H]1COCC[C@@H]1N[C@@H]1CC[C@@](C(=O)N2CCc3ncc(C(F)(F)F)cc3C2)(C(C)C)C1", "outcome": "inactive"},
      {"smiles": "O=C1OC(c2ccc(O)cc2)(c2ccc(O)cc2)c2ccccc21", "outcome": "inactive"},
      {"smiles": "CN(C)CCCN1c2ccccc2Sc2ccc(Cl)cc21", "AC50": "26 µM (active)"},
      {"smiles": "Nc1nc(=S)c2[nH]cnc2[nH]1", "outcome": "inactive"},
      {"smiles": "CC(C)OC(=O)C(C)(C)Oc1ccc(C(=O)c2ccc(Cl)cc2)cc1", "AC50": "29.7 µM (active)"},
      {"smiles": "CCCCC(CC)CO", "note": "(stereo not given)", "outcome": "inactive"},
      {"smiles": "CCCCCCC(C=O)=Cc1ccccc1", "outcome": "inactive"},
      {"smiles": "CCOCCOCCO", "outcome": "inactive"}
    ]}
  ]
}
